The record followed here is the antibiotic and cytotoxicity screens of Wong et al. (2023).

Out of some 39,000 compounds screened, about 3,300 (8.5%) were called active. The sample as a whole holds a higher share of actives than the screen did.

The test deals with HepG2. The experiment in a line: cytotoxicity call (relative viability < 0.9). The conditions noted are these: 10 µM.
On to `COc1cc(/C=C/C(=O)O[C@H]2CC[C@]34C[C@]35CC[C@]3(C)[C@@H]([C@@H](C)CCC=C(C)C)CC[C@@]3(C)[C@@H]5CC[C@@H]4C2(C)C)ccc1O`, for which the cytotoxicity call is “inactive”. For the compound `C[C@@H]1CN([C@H](C)CO)C(=O)c2cc(NC(=O)Nc3ccc4c(c3)OCO4)ccc2O[C@@H]1CN(C)Cc1ccc(Oc2ccccc2)cc1`, the cytotoxicity call is “active”.

Regarding `COCC(=O)Nc1ccc2c(c1)C(=O)N(C)C[C@@H](OC)[C@H](C)CN(C(=O)Cc1ccccn1)[C@@H](C)CO2`, the cytotoxicity call was “inactive”. With `C[C@H]1CN([C@@H](C)CO)C(=O)c2cccc(NC(=O)Nc3cccc4ccccc34)c2O[C@H]1CN(C)Cc1ccc(Oc2ccccc2)cc1`, the cytotoxicity call is “active”. As for `COc1ccc(S(=O)(=O)N(C)C[C@@H]2Oc3ccc(NS(=O)(=O)c4ccccc4)cc3CC(=O)N([C@H](C)CO)C[C@@H]2C)cc1`, the entry is “inactive”; as for `CO[C@H]1CN(C)C(=O)c2ccc(NS(=O)(=O)c3ccccc3)cc2OC[C@H](C)N(C(=O)NC(C)C)C[C@@H]1C`, “inactive”. As for `C[C@H]1CCCCO[C@H](CN(C)Cc2ccc3c(c2)OCO3)[C@@H](C)CN([C@@H](C)CO)C(=O)c2cc(NC(=O)Nc3ccc(C(F)(F)F)cc3)ccc2O1`, the entry is “active”; as for `COc1c2occc2c(OC)c2c(=O)cc(C)oc12`, “active”; as for `C[C@@H]1CCCCO[C@@H](CN(C)Cc2ccc(Cl)c(Cl)c2)[C@@H](C)CN([C@H](C)CO)C(=O)c2cc(NC(=O)C3CCCCC3)ccc2O1`, “active”. Consider `C[C@H]1CCCCO[C@@H](CN(C)C(=O)c2ccccc2)[C@@H](C)CN([C@@H](C)CO)C(=O)c2cc(NC(=O)C3CCCCC3)ccc2O1`, for which the cytotoxicity call is “inactive”. Regarding `COc1cc(C)nc(SCC(N)=O)n1`, the cytotoxicity call was “inactive”. On to `CNCc1cccc2ccccc12`, for which the cytotoxicity call was “inactive”. The result for `N[C@@H](Cc1cc(I)c(Oc2ccc(O)c(I)c2)c(I)c1)C(=O)O` reads “inactive”; that for `COc1ccc(S(=O)(=O)Nc2ccc3c(c2)C(=O)N([C@H](C)CO)C[C@@H](C)[C@@H](CN(C)S(=O)(=O)c2ccc(OC)cc2)O3)cc1`, “inactive”. In the case of `C[C@@H]1CCCCO[C@@H](CN(C)CC2CCCCC2)[C@H](C)CN([C@H](C)CO)C(=O)c2cc(NS(=O)(=O)c3ccc(F)cc3)ccc2O1`, the cytotoxicity call is “inactive”. The result for `C[C@@H]1CN([C@@H](C)CO)C(=O)c2cc(C#Cc3cccc(F)c3)cnc2O[C@H]1CN(C)Cc1ccccn1` reads “inactive”; that for `C[C@@H]1CN([C@H](C)CO)C(=O)c2cc(C#CCc3ccccc3)cnc2O[C@H]1CN(C)C(=O)Cc1cccnc1`, “inactive”. Turning to `Cc1[nH]c2ncnn2c(=O)c1NS(C)(=O)=O`, the cytotoxicity call was “inactive”. As for `C[C@@H]1CCCCO[C@H](CN(C)C(=O)Nc2ccc(C(F)(F)F)cc2)[C@@H](C)CN([C@@H](C)CO)C(=O)c2cc(NC(=O)Nc3ccccc3)ccc2O1`, the entry is “active”. The result for `CCCNC(=O)C[C@@H]1CC[C@@H]2[C@H](COc3ccc(NC(=O)c4ccc5c(c4)OCO5)cc3C(=O)N2C)O1` reads “inactive”; that for `O=C1CCNCCN1`, “inactive”. `C[C@@H]1CN([C@@H](C)CO)C(=O)CCCn2nncc2CO[C@@H]1CN(C)S(=O)(=O)c1ccc(C#N)cc1`: the cytotoxicity call is “inactive”. As for `COc1ccc(S(=O)(=O)N(C)C[C@@H]2OCCCC[C@@H](C)Oc3ccc(NS(=O)(=O)c4cn(C)cn4)cc3C(=O)N([C@H](C)CO)C[C@@H]2C)cc1`, the entry is “inactive”; as for `Cc1nc(CO)co1`, “inactive”.

Consider `Cc1noc(C)c1NC(=O)Nc1ccc2c(c1)C(=O)N([C@@H](C)CO)C[C@@H](C)[C@@H](CN(C)Cc1ccc(C(F)(F)F)cc1)O2`, for which the cytotoxicity call is “inactive”. `C[C@@H]1CN([C@@H](C)CO)C(=O)c2cccc(NC(=O)Nc3ccc(C(F)(F)F)cc3)c2O[C@@H]1CN(C)CC1CCCCC1`: the cytotoxicity call is “inactive”. For the compound `CCOC(=O)C1=C(C)N[C@@]2(O)C[C@@H]1[C@H]1CO[C@@H]2O1`, the cytotoxicity call was “inactive”. As for `CCOC(=O)C1=NNC[C@@H]1C(=O)OCC`, the entry is “inactive”. For the compound `CN1CCN(C(=O)C[C@H]2CC[C@@H]3[C@H](COC[C@H](O)CN3S(=O)(=O)c3cccc(F)c3)O2)CC1`, the cytotoxicity call is “inactive”. As for `C[C@H]1CCCCO[C@H](CN(C)C(=O)NC2CCCCC2)[C@@H](C)CN([C@@H](C)CO)C(=O)c2cc(NC(=O)C3CCCCC3)ccc2O1`, the entry is “inactive”. Regarding `C[C@H](CO)N1C[C@H](C)[C@@H](CN(C)Cc2ccc3c(c2)OCO3)OCCCC[C@H](C)Oc2ccc(NC(=O)Nc3ccccc3)cc2C1=O`, the cytotoxicity call was “inactive”. The result for `C[C@H](CO)N1C[C@H](C)[C@@H](CN(C)S(=O)(=O)c2ccc(F)cc2)Oc2c(NS(=O)(=O)c3ccccc3)cccc2C1=O` reads “inactive”. As for `Cn1cnc(CCNC(=O)C[C@H]2CC[C@H]3[C@@H](COC[C@@H](O)CN3C(=O)Nc3ccc(C(F)(F)F)cc3)O2)c1`, the cytotoxicity call was “inactive”. As for `CC(C)(C)[S@@](=O)N1Cc2cc(C(=O)NCc3ccc4c(c3)OCO4)nc(-c3cccc(-c4cccnc4)c3)c2[C@H]1CCO`, the entry is “inactive”; as for `NC[C@@H](O)c1ccsc1`, “inactive”. For the compound `COc1ccc(NC(=O)N(C)C[C@@H]2Oc3ccc(NS(C)(=O)=O)cc3CC(=O)N([C@H](C)CO)C[C@@H]2C)cc1`, the cytotoxicity call is “inactive”.

`C[C@H](CO)N1C[C@H](C)[C@@H](CN(C)C(=O)Nc2ccc3c(c2)OCO3)Oc2ccc(NC(=O)CCCN(C)C)cc2C1=O`: the cytotoxicity call is “inactive”. On to `COc1cc(C(=O)NCCCN2CCCN(CCCNC(=O)c3cc(OC)c(OC)c(OC)c3)CC2)cc(OC)c1OC`, for which the cytotoxicity call is “inactive”.

On to `O=C(C[C@@H]1CC=CCCC(=O)OC[C@H](Cc2c[nH]c3ccccc23)NC1=O)N[C@H](CO)Cc1ccccc1`, for which the cytotoxicity call is “inactive”. As for `C[C@@H]1CN([C@@H](C)CO)C(=O)Cc2cc(NC(=O)C3CCCCC3)ccc2O[C@H]1CN(C)Cc1ccc(Oc2ccccc2)cc1`, the entry is “inactive”; as for `CCO[C@H]1CC(C)(C)NC(=S)N1`, “inactive”; as for `C[C@@H]1CCCCO[C@@H](CN(C)CC2CC2)[C@H](C)CN([C@@H](C)CO)C(=O)c2cc(NC(=O)Nc3ccccc3)ccc2O1`, “inactive”. The result for `C[C@@H]1CN([C@@H](C)CO)C(=O)CCCn2nncc2CO[C@H]1CN(C)C(=O)c1ccc(N2CCN(C)CC2)cc1` reads “inactive”; that for `C[C@@H]1CN([C@H](C)CO)C(=O)c2c(c3ccccc3n2C)-c2ccccc2CO[C@@H]1CN(C)Cc1ccc(C(F)(F)F)cc1`, “inactive”; that for `C[C@@H]1CCCCO[C@H](CN(C)C(=O)C2CCCCC2)[C@H](C)CN([C@H](C)CO)C(=O)c2cc(NS(=O)(=O)c3cccs3)ccc2O1`, “inactive”. As for `O=C1c2ccccc2[C@](Cc2ccccc2I)(C(=O)NCc2ccccc2)[C@H](c2ccc(CO)cc2)N1Cc1ccccc1C(F)(F)F`, the entry is “inactive”; as for `C[C@@H]1CCCCO[C@@H](CN(C)CC2CC2)[C@H](C)CN([C@H](C)CO)C(=O)c2cc(NC(=O)Nc3ccc(C(F)(F)F)cc3)ccc2O1`, “inactive”; as for `COC(=O)Cc1c(C)[nH]c2ncnn2c1=O`, “inactive”. With `C[C@@H]1CCCCO[C@@H](CN(C)Cc2ccc(Cl)c(Cl)c2)[C@H](C)CN([C@H](C)CO)C(=O)c2cc(NC(=O)CCC(F)(F)F)ccc2O1`, the cytotoxicity call was “inactive”.

Turning to `C[C@@H]1CN([C@@H](C)CO)C(=O)c2cc(NC(=O)Nc3ccc4c(c3)OCO4)ccc2O[C@@H]1CN(C)Cc1ccc(C(F)(F)F)cc1`, the cytotoxicity call is “inactive”.

Consider `O=C1CN(S(=O)(=O)Cc2ccccc2)C[C@@H]2[C@H](c3ccc(C#Cc4cccc(F)c4)cc3)[C@@H](CO)N12`, for which the cytotoxicity call was “inactive”. The result for `Cc1cccc(/C=C2\CS/C(=C\c3cccc(C)c3)C2=O)c1` reads “inactive”. As for `C[C@H]1CCCCO[C@H](CN(C)Cc2ccncc2)[C@@H](C)CN([C@@H](C)CO)C(=O)c2cc(NC(=O)Nc3ccc(C(F)(F)F)cc3)ccc2O1`, the cytotoxicity call was “active”. As for `C[C@H](CO)N1C[C@H](C)[C@H](CN(C)Cc2ccc(Cl)c(Cl)c2)Oc2ccc(NC(=O)Nc3ccccc3)cc2C1=O`, the entry is “inactive”; as for `COc1ccc(NC(=O)O[C@H]2[C@@H]3OC(=O)[C@@H](Cc4ccc5ccccc5c4)C/C=C/C[C@H](Cc4ccc5ccccc5c4)C(=O)O[C@H]3[C@@H](OC)O[C@@H]2CO)cc1`, “active”; as for `C[C@@H]1CN([C@@H](C)CO)C(=O)Cc2cc(NC(=O)CCC(F)(F)F)ccc2O[C@H]1CN(C)Cc1ccc(C(=O)Nc2ccccc2N)cc1`, “inactive”.

With `[N-]=[N+]=Nc1ccccc1[C@@H]1OC(c2ccc(OCCCO)cc2)=N[C@]1(CCS(=O)(=O)c1ccccc1)C(=O)NC[C@@H](O)CO`, the cytotoxicity call is “inactive”. With `C[C@H](CO)N1C[C@H](C)[C@H](CN(C)C(=O)Nc2cccc3ccccc23)Oc2ccc(NC(=O)CCC(F)(F)F)cc2C1=O`, the cytotoxicity call was “inactive”. As for `COc1ccc(CN2C[C@H](C)[C@H](OC)CN(C)C(=O)c3cc(NC(=O)c4nc5ccccc5s4)ccc3OC[C@@H]2C)cc1`, the entry is “inactive”; as for `C[C@@H]1CCCCO[C@H](CN(C)Cc2ccc3c(c2)OCO3)[C@H](C)CN([C@H](C)CO)C(=O)c2cc(NC(=O)Nc3ccccc3)ccc2O1`, “active”. As for `NC(=O)CC[C@@H](N)C(=O)O`, the entry is “inactive”; as for `CC(=O)NCCCC[C@@H]1NC(=O)[C@@H]2C[C@H](C(=O)NCCCCCN)[C@H](c3ccc(O)cc3)N2C1=O`, “inactive”.
